Measurements taken from PubChem BioAssay AID1159580 (chemical genetic matrix, 2015).
In all, about 5,500 compounds went through this assay and about 2,000 (36%) were called active. Not shown: some 18% with an inconclusive outcome. Rule as the data show it: active = normalized growth mostly below about 0.91 (no sharp cut-off); inconclusive = no clear call, values can overlap the other calls; inactive = mostly above about 0.92. The list shows a part of the results.

Assay: chemical genetic growth profiling, strain panel (AID 1159580);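 also: tested at 20 µM; growth read once vehicle control cultures reached saturation at 30 °C; 1 = growth at the plate median or of vehicle wells; lower values mean less growth of the strain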
Conditions: growth OD

Measured: normalized growth

C[N+](C)(C)CCOP(=O)([O-])OP(=O)(O)OC[C@H]1OC(n2ccc(N)nc2=O)[C@H](O)[C@@H]1O (some centres not stated)
inactive: S. cerevisiae deletion strains, locus YJR075W, strain HOC1, active compounds read low 0.975 | S. cerevisiae deletion strains, locus YKL009W, strain mrt4, active compounds read low 1.03 | S. cerevisiae deletion strains, locus YKL068W, active compounds read low 0.991 | S. cerevisiae deletion strains, locus YKL085W, strain MDH1 (second series), active compounds read low 1.02 | S. cerevisiae deletion strains, locus YKL085W, strain MDH1, active compounds read low 1.02 | S. cerevisiae deletion strains, locus YKL160W, strain elf1, active compounds read low 0.984 | S. cerevisiae deletion strains, locus YKL190W, strain CNB1, active compounds read low 0.999 | S. cerevisiae deletion strains, locus YKR001C, strain vps1, active compounds read low 1.01 | S. cerevisiae deletion strains, locus YKR026C, strain gcn3, active compounds read low 0.979 | S. cerevisiae deletion strains, locus YKR091W, strain srl3, active compounds read low 0.982 | S. cerevisiae deletion strains, locus YLL001W, strain dnm1, active compounds read low 0.963 | S. cerevisiae deletion strains, locus YLL026W, active compounds read low 0.985 | S. cerevisiae deletion strains, locus YLL041C, strain sdh2, active compounds read low 0.98 | S. cerevisiae deletion strains, locus YLR027C, strain aat2, active compounds read low 0.987 | S. cerevisiae deletion strains, locus YLR039C, strain RIC1, active compounds read low 1.03 | S. cerevisiae deletion strains, locus YLR058C, strain SHM2, active compounds read low 1 | S. cerevisiae deletion strains, locus YLR102C, strain apc9, active compounds read low 1.01 | S. cerevisiae deletion strains, locus YLR113W, strain HOG1, active compounds read low 0.978 | S. cerevisiae deletion strains, locus YLR221C, strain rsa3, active compounds read low 1.01 | S. cerevisiae deletion strains, locus YLR258W, strain gsy2, active compounds read low 0.999 | S. cerevisiae deletion strains, locus YLR262C, strain YPT6 (second series), active compounds read low 0.98 | S. cerevisiae deletion strains, locus YLR262C, strain YPT6, active compounds read low 0.993 | S. cerevisiae deletion strains, locus YLR268W, strain sec22, active compounds read low 0.974 | S. cerevisiae deletion strains, locus YLR320W, strain mms22, active compounds read low 1.01 | S. cerevisiae deletion strains, locus YLR330W, strain CHS5, active compounds read low 1 | S. cerevisiae deletion strains, locus YLR342W, strain FKS1 (second series), active compounds read low 1.05 | S. cerevisiae deletion strains, locus YLR342W, strain FKS1, active compounds read low 0.974 | S. cerevisiae deletion strains, locus YLR357W, strain rsc2, active compounds read low 0.994 | S. cerevisiae deletion strains, locus YLR370C, strain arc18, active compounds read low 0.981 | S. cerevisiae deletion strains, locus YLR371W, strain rom2, active compounds read low 1.01 | S. cerevisiae deletion strains, locus YLR384C, strain iki3, active compounds read low 0.981 | S. cerevisiae deletion strains, locus YLR418C, strain cdc73, active compounds read low 0.963 | S. cerevisiae deletion strains, locus YML016C, strain PPZ1, active compounds read low 1 | S. cerevisiae deletion strains, locus YML032C, strain rad52, active compounds read low 1.02 | S. cerevisiae deletion strains, locus YML120C, strain ndi1, active compounds read low 0.999 | S. cerevisiae deletion strains, locus YML124C, strain tub3, active compounds read low 1.01 | S. cerevisiae deletion strains, locus YMR058W, strain fet3, active compounds read low 0.978 | S. cerevisiae deletion strains, locus YMR078C, strain ctf18, active compounds read low 1 | S. cerevisiae deletion strains, locus YMR125W, strain sto1, active compounds read low 0.994 | S. cerevisiae deletion strains, locus YMR129W, active compounds read low 0.981 | S. cerevisiae deletion strains, locus YMR205C, strain PFK2, active compounds read low 0.99 | S. cerevisiae deletion strains, locus YMR223W, strain ubp8, active compounds read low 1.02 | S. cerevisiae deletion strains, locus YMR231W, strain pep5, active compounds read low 0.989 | S. cerevisiae deletion strains, locus YMR263W, strain SAP30, active compounds read low 0.983 | S. cerevisiae deletion strains, locus YMR307W, strain GAS1, active compounds read low 1.04 | S. cerevisiae deletion strains, locus YNL067W, strain RPL9B, active compounds read low 0.969 | S. cerevisiae deletion strains, locus YNL071W, strain lat1, active compounds read low 0.991 | S. cerevisiae deletion strains, locus YNL128W, strain TEP1, active compounds read low 0.943 | S. cerevisiae deletion strains, locus YNL153C, strain GIM3, active compounds read low 0.985 | S. cerevisiae deletion strains, locus YNL183C, strain NPR1, active compounds read low 0.964 | S. cerevisiae deletion strains, locus YNL209W, strain ssb2, active compounds read low 1 | S. cerevisiae deletion strains, locus YNL233W, strain BNI4, active compounds read low 0.994 | S. cerevisiae deletion strains, locus YNL248C, strain rpa49, active compounds read low 1 | S. cerevisiae deletion strains, locus YNL250W, strain rad50, active compounds read low 1 | S. cerevisiae deletion strains, locus YNL271C, strain bni1, active compounds read low 0.995 | S. cerevisiae deletion strains, locus YNL298W, strain CLA4, active compounds read low 1 | S. cerevisiae deletion strains, locus YNL307C, strain MCK1, active compounds read low 1.02 | S. cerevisiae deletion strains, locus YNL322C, strain KRE1 (second series), active compounds read low 0.975 | S. cerevisiae deletion strains, locus YNL322C, strain KRE1, active compounds read low 0.998 | S. cerevisiae deletion strains, locus YNR049C, strain mso1, active compounds read low 0.972 | S. cerevisiae deletion strains, locus YNR052C, strain pop2, active compounds read low 1.02 | S. cerevisiae deletion strains, locus YOL006C, strain TOP1, active compounds read low 1.04 | S. cerevisiae deletion strains, locus YOL012C, strain htz1 0.746 | S. cerevisiae deletion strains, locus YOL147C, strain pex11, active compounds read low 1 | S. cerevisiae deletion strains, locus YOR001W, strain rrp6, active compounds read low 0.988 | S. cerevisiae deletion strains, locus YOR061W, strain CKA2, active compounds read low 1 | S. cerevisiae deletion strains, locus YOR069W, strain VPS5, active compounds read low 1 | S. cerevisiae deletion strains, locus YOR070C, strain gyp1, active compounds read low 0.998 | S. cerevisiae deletion strains, locus YOR080W, strain dia2, active compounds read low 0.985 | S. cerevisiae deletion strains, locus YOR083W, strain WHI5, active compounds read low 0.989 | S. cerevisiae deletion strains, locus YOR106W, strain vam3, active compounds read low 0.982 | S. cerevisiae deletion strains, locus YOR136W, strain idh2, active compounds read low 1 | S. cerevisiae deletion strains, locus YOR144C, strain elg1, active compounds read low 1 | S. cerevisiae deletion strains, locus YOR184W, strain ser1, active compounds read low 1.03 | S. cerevisiae deletion strains, locus YOR231W, strain MKK1, active compounds read low 1 | S. cerevisiae deletion strains, locus YOR265W, strain rbl2, active compounds read low 0.985 | S. cerevisiae deletion strains, locus YOR270C, strain vph1, active compounds read low 0.98 | S. cerevisiae deletion strains, locus YOR290C, strain snf2, active compounds read low 1.01 | S. cerevisiae deletion strains, locus YOR316C, strain cot1, active compounds read low 1.01 | S. cerevisiae deletion strains, locus YPL051W, strain arl3, active compounds read low 0.999 | S. cerevisiae deletion strains, locus YPL055C, strain LGE1, active compounds read low 0.937 | S. cerevisiae deletion strains, locus YPL078C, strain atp4, active compounds read low 0.976 | S. cerevisiae deletion strains, locus YPL106C, strain sse1, active compounds read low 0.993 | S. cerevisiae deletion strains, locus YPL240C, strain hsp82, active compounds read low 0.993 | S. cerevisiae deletion strains, locus YPL241C, strain CIN2, active compounds read low 0.992 | S. cerevisiae deletion strains, locus YPL256C, strain CLN2, active compounds read low 0.982 | S. cerevisiae deletion strains, locus YPR119W, strain clb2, active compounds read low 0.993 | S. cerevisiae deletion strains, locus YPR141C, strain kar3, active compounds read low 0.993 | S. cerevisiae deletion strains, locus YPR163C, strain tif3, active compounds read low 1.01 | S. cerevisiae deletion strains, locus YPR167C, strain met16, active compounds read low 0.992 | S. cerevisiae deletion strains, strain wtn01, active compounds read low 0.987 | S. cerevisiae strains, strain wild type, active compounds read low 0.972
